These results are taken from ChEMBL document CHEMBL4513216, “Probing the Open Global Health Chemical Diversity Library for Multistage-Active Starting Points for Next-Generation Antimalarials” (ACS Infect Dis, 2020).

In all, about 68,000 compounds went through this assay and about 2,700 (4%) showed an effect of 50% or more. This is one part of a sample in which strong results are shown more often than they occur.

The subject of the test is Plasmodium berghei. Nature of the test: Screen against P. berghei liver stage (PbLuc), transformed with Luciferase, at 2uM. Format: functional, HepG2. The settings on record: tested at 2 uM.
As for `CC(C)c1nccn1C1CCCN(C(=O)c2ccc3c(c2)OCO3)C1` (configuration not stated), the INHIBITION is reported as 4.5%.

For `CCN(Cc1ccc2c(c1)OCCO2)C(=O)NCc1cc[nH]n1`, the INHIBITION stood at 21.31%.

`O=C(NCc1cccnc1-n1cncn1)c1cc(Cl)ccn1`: the INHIBITION was found to be 34%.

Turning to `CCOCCNC(=O)c1ccc(OC)cc1I`, the INHIBITION was 30.48%.

`NC(=O)c1cnn2c1NCC(CNCC1(c3ccccc3)CCCC1)C2` (configuration not stated): the INHIBITION came to -181.66%.

For `Cc1cnc(C2(C)CCN(Cc3cscn3)CC2)s1`, the INHIBITION was found to be 50.32%.

Take `Cc1nc2c(c(NC3CC3)n1)CCN(C(=O)CCO)CC2`: the INHIBITION is -10.44%.

As to `Cc1ccc2c(c1)C(=O)NCC1(CCN(C(=O)c3cc(C)no3)CC1)O2`, the INHIBITION is on record as 9.51%.

Regarding `Cc1cc(C2CCC2)nc(N2CC(n3cccn3)C2)n1`, the INHIBITION turned out to be 52.6%.

As for `c1ccc(Cc2noc(CCNC3CCOC4(CCOCC4)C3)n2)cc1` (configuration not stated), the INHIBITION stood at -7.16%.

`Cc1ccc(C(=O)NC2CCCCNC2=O)c(=O)[nH]1` (configuration not stated): the INHIBITION is given as -4.09%.

In the case of `CCc1cccc(NC(=O)CCC(=O)N(C)Cc2nc(C)c[nH]2)c1`, the INHIBITION worked out at -53.55%.

With `CCOC(C)c1nccn1Cc1noc(CC)n1` (configuration not stated), the INHIBITION amounted to -12.93%.

Regarding `COCCC(=O)N1CC[C@H]2O[C@@H](C)C[C@H]2C1`, the INHIBITION is 26.31%.

`OC(CN1CCN(Cc2cccnc2)CC1)c1cccs1` (configuration not stated): the INHIBITION was -11.22%.

For `O=C(c1ccc(F)cc1F)N1CCN(C(=O)C2CCCCC2)CC1`, the INHIBITION is listed as 16.54%.

Take `COC(C)C(=O)NS(=O)(=O)c1cccc2cc(C)cnc12` (configuration not stated): the INHIBITION came out at 73.31%.

Take `CCc1nnc2n1CCN(C(=O)Cc1csc(-c3ccco3)n1)C2`: the INHIBITION was -5.2%.

As for `O=C(CN1CCC2(CCCN(CCO)C2=O)C1)NCCc1ccccc1` (configuration not stated), the INHIBITION was determined as -27.89%.

On to `CCc1[nH]ncc1C(=O)N1CCCC(n2nc(C)nc2C)C1` (configuration not stated), for which the INHIBITION is given as 54.85%.

For the compound `CCc1ccc(NS(=O)(=O)C=c2[nH]c(=O)n3cccc3c2=O)cc1`, the INHIBITION is recorded as -1.14%.

With `Cc1noc(Cl)c1CCC(=O)N1CCN(Cc2ccncc2)CC1`, the INHIBITION is recorded as 62.13%.

For `COCCN1CCN(Cc2noc(C3CC3)n2)CC1C` (configuration not stated), the INHIBITION is recorded as 53.03%.

In the case of `Cc1noc2ncc(C(=O)N3CCCC3c3cnn(C)c3)cc12` (configuration not stated), the INHIBITION is 26.71%.

`COCCN1CCC2(CC1)CC(NC(=O)CN(C)C)c1ccccc1O2` (configuration not stated): the INHIBITION was 48.52%.

With `O=C(C(c1ccc(F)cc1)N1CCCCC1)N1CCn2cncc2C1` (configuration not stated), the INHIBITION is on record as 50.59%.

On to `CCS(=O)(=O)N1CCC(c2nnc(CN3CCOCC3)n2C)CC1`, for which the INHIBITION is reported as 37.3%.

As to `Cc1nn(C)c(C)c1NC(=O)Nc1cccnc1N1CCCC1`, the INHIBITION is 15.28%.

Turning to `CCn1nc(C)c(CNC(=O)c2cn(CC3CCCO3)nn2)c1C` (configuration not stated), the INHIBITION is on record as -32.59%.

As for `COc1cccc(C2c3c(n[nH]c3C)N=C3COC(=O)C32)c1O` (configuration not stated), the INHIBITION is on record as 63.46%.

`CN(CC(O)C1CC1)C(=O)Nc1ccc(F)c(-n2cccc2)c1` (configuration not stated): the INHIBITION came to 42.76%.

In the case of `O=C(CSC1CCCC1)N1CCN(c2ccc(-n3cncn3)nn2)CC1`, the INHIBITION was 15.96%.

Turning to `CCc1[nH]ncc1C(=O)N1CCN(c2nccc(OC)n2)CC1`, the INHIBITION stood at -85.11%.

Take `CC(C)(C)c1cn(C2CCN(C(=O)c3cncnc3)CC2)nn1`: the INHIBITION was 40.83%.

In the case of `c1cncc(CN2CCn3cc(Cn4cccn4)nc3C2)c1`, the INHIBITION is 15.39%.

For `COCC1CC2(CCN(C(=O)c3oc4ccccc4c3C)CC2)CO1` (configuration not stated), the INHIBITION is reported as 5.15%.

Take `O=C1CCC(c2ccccc2)(c2ccccc2)CN1CCO`: the INHIBITION is given as 22%.

With `COc1ccc(CN2CCC(O)(CN3CCCCC3)C2)c(C)c1` (configuration not stated), the INHIBITION is -1.21%.

Regarding `CCc1nc(CN2CCN(C(=O)c3cc(C)nn3C)CC2)cs1`, the INHIBITION turned out to be 53.98%.

For `Cc1nc(CN2CCC(C(=O)O)(n3ccc(C(C)C)n3)CC2)co1`, the INHIBITION is 53.55%.

`CCc1noc(CN(Cc2cccs2)C2CC2)n1`: the INHIBITION was 7.85%.

For `COc1ccccc1C(C)CC(=O)N1CC[C@H](O)C1` (some centres not stated), the INHIBITION came out at -22.65%.

Take `CCc1nnc2n1CCN(C(=O)c1cc3ccccc3[nH]1)C2`: the INHIBITION turned out to be -3.06%.

Take `CC(C)COC1CC2(CCN(Cc3nccn3C)CC2)C1`: the INHIBITION came to 58.93%.

As for `CCc1nnc(NC(=O)c2ccc(C3CCCN3CC(C)C)s2)s1` (configuration not stated), the INHIBITION came to 52.98%.

For `Cc1ccc(OCC(O)COC2CCOCC2)c(Cl)c1` (configuration not stated), the INHIBITION was -2.35%.

Regarding `CCN(Cc1nccn1C)C(=O)c1ccc(NCc2ccccc2)nc1`, the INHIBITION is given as 8.89%.

With `COc1ccc(CNC(=O)N2CCC(Cc3cnn(C)c3)C2)cc1C` (configuration not stated), the INHIBITION was 20.28%.

For the compound `CC(Sc1nnc(C2CC2)n1CC(N)=O)c1ccc(Cl)cc1` (configuration not stated), the INHIBITION is listed as -87.32%.

Consider `CCc1nc(C2CCCN2Cc2ccno2)no1` (configuration not stated), for which the INHIBITION was -62.13%.

Turning to `COc1cc2c(cc1C(=O)N1CC(c3ccncc3)C1)CCC2`, the INHIBITION was found to be 51.96%.

On to `CC(C(=O)NCCc1cccs1)N1CCC(n2ccnc2)CC1` (configuration not stated), for which the INHIBITION worked out at -22.69%.

Take `CCOCC1CN(Cc2cnn(C)c2)Cc2ncn(C)c21` (configuration not stated): the INHIBITION was found to be -20.41%.

For `COc1ccnc(C(=O)N2CCCC(c3noc(C)n3)C2)c1` (configuration not stated), the INHIBITION was 11.71%.

Regarding `COCC1(C(=O)N[C@H]2CN(c3noc(C)n3)C[C@@H]2C2CC2)CCC1`, the INHIBITION was found to be 21.28%.

Regarding `CC(C)OCc1cccc(CNc2cnn(C)c(=O)c2Cl)c1`, the INHIBITION turned out to be 4.18%.

Turning to `Cc1cc(C(F)(F)F)nc(CNC(=O)CCC2CCCCN2C)n1` (configuration not stated), the INHIBITION worked out at 54.77%.

In the case of `COCCOC1CCN(C(C(=O)O)c2c(Cl)cccc2OC)CC1` (configuration not stated), the INHIBITION is listed as -17.86%.

For the compound `O=C(c1ccc(O)nc1)N1CCN(C(=O)c2ccc(F)cc2F)CC1`, the INHIBITION is 19.06%.

For the compound `CCc1cc2c(N3CCCC(c4cc(C(N)=O)[nH]n4)C3)ncnc2s1` (configuration not stated), the INHIBITION is -126.83%.

On to `O=C(NCC(=O)N1CCCC1)c1nn(-c2ccccc2F)cc1O`, for which the INHIBITION is -8.52%.

For `CN(Cc1n[nH]c2c1CCCC2)c1cc(N2CCOCC2)nc(N)n1`, the INHIBITION turned out to be -32.88%.

Take `CCCn1cc(-c2cc(-c3c[nH]cn3)c(C#N)c(N)n2)c(C)n1`: the INHIBITION was 38.15%.

With `CCc1nc(CN2CCCC(Cn3nc(C)nc3C)C2)no1` (configuration not stated), the INHIBITION is given as 70.27%.

As for `CN1CCN2C(=O)N(C3CCCCC3)C[C@H]2C1`, the INHIBITION came to -22.32%.

Turning to `CN(C)C[C@H]1C[C@@H]2CN(C(=O)c3ccno3)C[C@@H]2O1`, the INHIBITION was determined as -30.38%.

Consider `COc1ccccc1C(=O)NC(CC(=O)O)c1cccs1` (configuration not stated), for which the INHIBITION is recorded as 24.31%.

Take `O=C(C1CC1)N1CCN(C(=O)C2CC(=O)N(c3ccccc3Br)C2)CC1` (configuration not stated): the INHIBITION is given as 10.42%.

On to `c1cncc(COCc2cncc3c2CCN(Cc2ccoc2)C3)c1`, for which the INHIBITION was 25.5%.

Regarding `Brc1cccc(C2(CNCc3cc[nH]c3)CCOCC2)c1`, the INHIBITION was found to be 10.93%.

On to `Cc1cc(C(=O)N(C)CC(F)(F)C(F)(F)F)ccc1-n1cncn1`, for which the INHIBITION was determined as 49.78%.

`Cc1ccc(-n2ccnc2-c2cn(C3CCNCC3)nn2)c(Cl)c1`: the INHIBITION was 36.26%.
